An excerpt weighted towards active compounds, which were near 2.2% of everything screened.
CHRM4 agonist: CHRM4 agonism in calcium assay; P08173; CHO-K1 hM4/Gqi5, Fluo-8 calcium fluorescence; vehicle 0%, full acetylcholine response 100%; activation, % at 3 µM; 0.14% of 360,000 active; AID 624127;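 active means activation above the run mean over all test wells plus 3 SD, cut at about 32% in these data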;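 further: peak over basal fluorescence ratio per well then scaled between controls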
Target sequence (P08173 whole entry, looked up): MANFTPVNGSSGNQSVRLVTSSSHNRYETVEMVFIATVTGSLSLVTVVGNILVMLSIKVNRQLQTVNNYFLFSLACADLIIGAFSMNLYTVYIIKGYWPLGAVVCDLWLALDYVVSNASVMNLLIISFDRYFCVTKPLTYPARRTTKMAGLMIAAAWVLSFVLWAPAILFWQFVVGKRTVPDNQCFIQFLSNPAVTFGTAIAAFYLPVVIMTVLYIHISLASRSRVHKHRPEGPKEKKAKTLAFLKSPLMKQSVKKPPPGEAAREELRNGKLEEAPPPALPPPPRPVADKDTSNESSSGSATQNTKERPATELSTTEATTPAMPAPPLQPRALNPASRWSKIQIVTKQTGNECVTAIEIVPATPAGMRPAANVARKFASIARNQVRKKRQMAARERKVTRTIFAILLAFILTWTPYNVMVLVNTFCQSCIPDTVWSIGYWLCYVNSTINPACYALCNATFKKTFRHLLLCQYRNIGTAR
CHRM1 agonist: human M1 muscarinic receptor agonism | P11229 | CHO-K1 hM1, Fluo-8 calcium fluorescence, agonist mode; 0% DMSO, 100% acetylcholine EC100 | activation, % at 3 µM | 0.33% of 360,000 active;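 active means activation above the run's mean compound activation plus 3 SD, cut at about 16% in these data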;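 further: peak over basal fluorescence ratio within a 140 s kinetic read after compound addition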
CHRM4 antagonist: blocks acetylcholine activation of human M4 receptor. 0.73% of 360,000 active. P08173. AID 624125. CHO-hM4 cells, ACh EC80, Fluo-8 calcium fluorescence. inhibition, % at 3 µM;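 active means inhibition above its plate's cutoff, the mean inhibition of sample wells plus 3 SD, cut at about 27% in these data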
M4 PAM: potentiates acetylcholine response at human M4 receptor; P08173; CHO-K1 hM4/Gqi5, Fluo-8 calcium fluorescence, ACh EC20; 0% = ACh EC20, 100% = maximal ACh; activation, % at 3 µM; 0.4% of 360,000 active;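 active means activation above its plate's cutoff, the mean activation of sample wells plus 3 SD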
CHRM1 PAM: potentiates human M1 receptor response to acetylcholine; activation, % at 3 µM; P11229; CHO-K1 hM1, Fluo-8 calcium fluorescence, ACh EC20; 0% = ACh EC20, 100% = maximal ACh; AID 588819; 0.088% of 360,000 active; in the data active means activation above about 19%, passing the limit was not always enough
M1 antag: human CHRM1 antagonism; P11229; CHO-K1 hM1, Fluo-8 calcium fluorescence, ACh EC80 antagonist; inhibition, % at 3 µM; 1.3% of 360,000 active; AID 588852;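 active means percent inhibition above its own plate's cutoff, namely the mean of that plate's compound wells plus 3 SD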;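 further: peak over basal fluorescence ratio during 140 s after agonist addition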
Hits are given with their value; . = inactive; / = no result shown.

SMILES | CHRM4 agonist | CHRM1 agonist | CHRM4 antagonist | M4 PAM | CHRM1 PAM | M1 antag
CC(C)(C)c1ccc(OCCCNC2CCCC2)cc1 | . | . | . | . | . | 22
Cc1cccc(NC(=O)CC2CCC2)c1 | . | . | . | . | . | .
O=C(NCc1cccnc1)c1ccc(S(=O)(=O)N2CCOCC2)cc1 | . | . | . | . | . | .
C/C(CS(=O)(=O)c1ccc(Cl)cc1)=N/NC(N)=S | . | . | . | 19.7 | . | .
CCN1CCN(C(=O)c2ccccc2N(Cc2ccccc2)S(C)(=O)=O)CC1 | . | . | . | . | . | .
O=[N+]([O-])c1cc([N+](=O)[O-])c(Oc2c(Cl)cccc2Cl)cc1NN1CCCCC1 | . | . | . | . | . | .
c1ccc(CNc2nc(NCCOc3ccccc3)c3sccc3n2)cc1 | 58 | 19 | 54 | . | . | 43
CC(O)C(NS(=O)(=O)c1ccc(Cl)cc1)C(=O)OCC(=O)N1CCN(c2ccccc2)CC1 (configuration not stated) | . | . | . | . | . | .
O=C(NC1CCCN(Cc2ccc(Cl)cc2)C1)c1ccnc(Cl)c1 (configuration not stated) | . | . | . | . | . | .
c1ccc(CNc2nc(NCc3ccccc3)c3ccccc3n2)cc1 | 45 | . | 49 | . | . | .
COc1cc(Cn2cnnn2)ccc1O | . | . | . | . | . | .
COc1ccc(NC(=O)C(Cl)=C(Cl)Cl)cn1 | . | . | . | . | . | .
O=C(c1cc2cc(F)ccc2[nH]1)N(Cc1cccnc1)CC1CCCN(C2CCCCC2)C1 (configuration not stated) | . | . | . | . | . | 35.0
O=C(CN1C(=O)COc2ccccc21)NCCN1CCOCC1 | . | . | . | . | . | .
CCCCC(CC)C(=O)Nc1cc(=O)[nH]c2nc3ccccc3n12 (configuration not stated) | . | . | . | . | . | .
Cc1nccn1CC(O)Cn1c2ccccc2c2ccccc21 (configuration not stated) | . | . | . | . | . | 36
CN(C)c1cccc(NC(=O)c2cccc3ccccc23)c1 | . | . | . | . | . | .
CCN(CC)CCOC(=O)c1ccc(NC(=O)CCCN2C(=O)/C(=C\c3cccs3)SC2=S)cc1 | . | . | . | . | . | 43.2
O=C1CCCN2N=C(SCC(=O)Nc3cccc(Cl)c3)SC2=N1 | . | . | . | . | . | .
CCN1CCN(C(=O)c2ccccc2N(Cc2ccccc2)S(=O)(=O)c2ccc(C)cc2)CC1 | . | 27.6 | . | . | . | .
CCOC(=O)c1ccc(NC(=O)CCc2nc(-c3ccccc3)no2)cc1 | . | . | . | . | . | 31
CCOC(=O)c1c(C)[nH]c(C)c1S(=O)(=O)N(C)CC(=O)Nc1ccccc1OC | . | . | . | . | . | .
COc1cc(OC)c(OC)cc1CNC(=O)c1cccc(S(=O)(=O)N2CCc3ccccc3C2)c1 | . | . | . | . | . | 35.6
O=C(NCCO[N+](=O)[O-])c1cccnc1 | . | . | 74 | . | . | .
COc1ccc(C(=O)/C=C2/C(=O)Nc3ccccc32)c(OC)c1 | . | . | 29 | . | . | .
SMILES | CHRM4 agonist | CHRM1 agonist | CHRM4 antagonist | M4 PAM | CHRM1 PAM | M1 antag
NC(=O)CCCc1nc(-c2ccccc2)no1 | . | . | . | . | . | .
CC(NC(=O)c1ccc(NC2=NC3CS(=O)(=O)CC3S2)cc1)c1ccccc1 (configuration not stated) | . | . | 94 | . | . | .
CN(C)/C=C/C(=O)c1ccc(N2CCN(c3ncc(C(F)(F)F)cc3Cl)CC2)cc1 | . | . | . | . | . | .
COCCNc1nc(NCc2ccccc2F)c2sccc2n1 | . | . | . | . | . | .
CCN(CC)CCOC(c1ccccc1)c1ccc(C)cc1 (configuration not stated) | . | . | 43 | . | . | 96
C#Cc1cccc(C(=O)N(Cc2cccnc2)CC2CCCN(C3CCCCC3)C2)c1 (configuration not stated) | . | . | . | . | . | .
O=C(Nc1ccncc1)c1ccc(Cl)c(S(=O)(=O)N2CCCCC2)c1 | . | . | . | . | . | .
CCN1/C(=C/c2ccc3cc(C)cc(C)c3[n+]2CC)Sc2cc(C)ccc21 | . | 18 | . | . | . | 55
Cc1cc(C(=O)CN2C(=O)C(=O)N(C)C2=O)c(C)n1-c1cccc(S(=O)(=O)N2CCOCC2)c1 | . | . | . | . | . | .
OCCNCc1cc(Br)ccc1OCc1ccc(Cl)cc1 | . | 23 | . | . | . | .
CNC(=O)CSc1nnc(-c2cccc(S(=O)(=O)N3CCOCC3)c2)n1-c1ccc(F)cc1 | . | . | . | . | . | .
O=C(CSC(=S)N1CCCC1)N1CCN(S(=O)(=O)c2cccc(F)c2)CC1 | . | . | . | . | . | .
CC(C)Cn1c(-c2csc3c2CCCC3)n[nH]c1=S | . | . | 29.9 | . | . | 44.0
COc1ccc(C2=NOC(Cn3nc(C(=O)NCc4ccco4)cc3-c3ccccc3)C2)cc1 (configuration not stated) | . | . | . | . | . | 33
O=C(CCl)N1c2ccccc2Oc2ccc3ccccc3c21 | 47.5 | . | 31.9 | . | . | .
O=C(C[C@H]1C/C=C\CC[C@H](Cc2ccc(F)cc2)C(=O)O[C@@H](c2ccccc2)CNC1=O)N[C@@H](CO)Cc1ccccc1 | . | . | . | . | . | .
O=C(N/N=C/c1ccco1)C1CC1(c1ccccc1)c1ccccc1 (configuration not stated) | . | . | 28.4 | . | . | .
C(=N\N1CCN(C2c3ccccc3-c3ccccc32)CC1)/c1ccncc1 | . | . | . | . | . | .
Cc1cccc(NC(=O)c2cccc([N+](=O)[O-])c2O)c1C | . | . | . | . | . | .
Cc1cccc(Nc2nc(N)nc(N)c2N=O)c1 | . | 24 | . | . | . | .
